Experimental data taken from PubChem BioAssay (NCI).
Compounds without any hit were thinned out: in the full panel of roughly 83,000, 20% have a hit.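 Method: cells in 96-well plates; compound added at one concentration; 48 h incubation; percent growth measured; values under 10 scored active.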 The source made the active and inactive calls.

How the values were obtained:
Assay in all cases: NCI-60 one-dose screen, 48 h (100 = growth as untreated, 0 = no growth, -100 = all killed)
Details in all cases: 10 µM unless noted
[1] = test system: HCT-15 colon
[2] = test system: HT29 colon
[3] = test system: SNB-75 CNS
[4] = test system: SNB-19 CNS
[5] = test system: U251 CNS
[6] = test system: SK-MEL-5 melanoma
[7] = test system: UACC-62 melanoma
[8] = test system: LOX IMVI melanoma
[9] = test system: SK-MEL-28 melanoma
[10] = test system: PC-3 prostate

Measured: growth

Cc1ccc(/C=C/C(=O)Nc2ncc(Cc3ccc(F)cc3)s2)o1
inactive: [1] 22% | [2] 21.6% | [3] 52.1% | [4] 68.7% | [5] 47.5% | [6] 45.3% | [7] 31.5% | [8] 40.6% | [9] 59.7%

Cc1ccc(C)c2c(C)c(C(=O)Nc3cccc(-n4cccn4)c3)oc12
inactive: [1] 49% [50 µM] | [2] 48.2% [50 µM] | [3] 86.6% [50 µM] | [4] 87.2% [50 µM] | [5] 70.9% [50 µM] | [6] 44.3% [50 µM] | [7] 73.9% [50 µM] | [8] 62.2% [50 µM] | [9] 86.7% [50 µM]

CCN1C(=O)N(CC)C2Nn3c(s/c(=C\c4ccccc4Br)c3=O)=NC21 (stereo unspecified)
active: [2] 4.78% | [3] -1.27% | [5] 4.95%
inactive: [1] 18.6% | [4] 26.6% | [6] 13% | [7] 22.8% | [8] 20.9% | [9] 42.1%

CSC(SC)=C(C#N)c1nc2ccccc2s1
inactive: [1] 61.8% | [2] 97.2% | [3] 74.3% | [4] 66.9% | [5] 76.5% | [6] 27.9% | [8] 84.1% | [9] 38.8%

CC(=O)OC[C@]12CC[C@@H]([C@@H](C)c3nnc(-c4ccncc4)o3)[C@@H]1[C@H]1CC[C@@H]3[C@@]4(C)CC[C@H](OC(C)=O)C(C)(C)[C@@H]4CC[C@@]3(C)[C@]1(C)CC2
inactive: [1] 77.5% | [2] 63.8% | [3] 103% | [4] 82.7% | [5] 64.1% | [6] 74.3% | [7] 58.2% | [8] 77.2% | [9] 92.8%

CN1CCN(c2ccc(NC(=O)c3cncnc3Nc3ccc(OCc4cccc(F)c4)c(Cl)c3)cc2)CC1
active: [1] -39.6% | [2] -55.3%
inactive: [3] 68.3% | [4] 84.1% | [5] 47% | [6] 87.8% | [7] 48% | [8] 29.7% | [9] 81.1%

COc1ccc(/C(C)=C(/c2ccc(OCCCN(C)C)cc2)c2ccc(OC(=O)c3ccccc3)cc2)cc1
inactive: [1] 63% | [3] 105% | [4] 94.8% | [5] 68.2% | [6] 85.7% | [7] 88.7% | [9] 85.2%
active: [2] 9.02% | [8] -2.62%

Clc1ccccc1-c1cnn2cc(-c3ccccc3)cnc12
inactive: [1] 70.1% | [2] 73.4% | [3] 74.2% | [4] 71% | [5] 82.9% | [6] 93.2% | [7] 65.9% | [8] 94.6% | [9] 88.3%

COc1cc2c(c(OC)c1OC)C(=O)CC(c1cccc(NC(=O)c3ccc(C#N)cc3)c1)O2 (stereo unspecified)
inactive: [1] 75.7% | [2] 84.9% | [3] 74.9% | [4] 92% | [5] 80.5% | [6] 43.2% | [7] 33.9% | [8] 65.7% | [9] 90.6%

FC(F)(F)Oc1cccc(-c2cnc3ccc(-c4ccncc4)nn23)c1
inactive: [2] 14.7% | [3] 41.6% | [4] 23.5% | [5] 18.7% | [6] 22.6% | [9] 20%
active: [1] 8.36% | [7] -0.898% | [8] 9.23%

CN(Cc1ccccc1)c1nc(Cl)c(C2CC(c3ccccc3)=NN2c2ccccc2)s1 (stereo unspecified)
inactive: [1] 94.2% | [2] 80.8% | [3] 82.3% | [4] 100% | [5] 90.2% | [6] 98.8% | [7] 88.8% | [8] 88.4% | [9] 98.2%

CC1C(/C=N/NC(N)=S)C(C#N)(C#N)C1(C#N)C#N (stereo unspecified)
inactive: [1] 109% | [2] 110% | [3] 92.7% | [4] 101% | [5] 102% | [6] 104% | [7] 96.9% | [8] 109% | [9] 116%

Cc1ccc2c(=O)cc(C(=O)Nc3sc4c(c3C(=O)NCc3cccnc3)CCCC4)oc2c1C
inactive: [1] 103% | [2] 109% | [3] 91.7% | [4] 96.1% | [5] 104% | [6] 99.7% | [7] 96.6% | [8] 93.1% | [9] 104%

COc1cc(/C=C/C(=O)/C=C(O)/C=C/c2ccc(OC(=O)C34CC5CC(CC(C5)C3)C4)c(OC)c2)ccc1OC(=O)C12CC3CC(CC(C3)C1)C2
inactive: [1] 99.3% | [2] 104% | [3] 90% | [4] 101% | [5] 104% | [6] 105% | [7] 98.8% | [8] 95.3% | [9] 100%

COc1ccc(C(=O)Cn2c(C(=O)c3ccc(OC)cc3)nc3ccccc32)cc1
inactive: [1] 15.9% | [2] 14.9% | [3] 10.4% | [4] 48.8% | [5] 18.3% | [6] 23.5% | [7] 13.9% | [9] 42.8%

C/C(=N\O)c1ccc(NC(=O)CSc2nnc(-c3cc(-c4ccc(S(C)(=O)=O)cc4)nc4ccccc34)n2-c2ccccc2)cc1
inactive: [1] 84.7% | [2] 102% | [3] 57% | [4] 87.6% | [5] 93.5% | [6] 74.8% | [7] 80.6% | [8] 76.7% | [9] 102%

O=C1c2ccccc2C(=O)c2c1cc1c(c2[N+](=O)[O-])OCO1
inactive: [1] 13.7% | [2] 32.5% | [4] 21.7% | [6] 80% | [7] 15.2% | [9] 103%
active: [3] -13.4% | [5] -13.3% | [8] 2.79%

C=CCN1C(=O)c2cccc3c(N4CCOCC4)ccc(c23)C1=O
active: [1] -9.11% | [2] 6.76% | [5] 5.37% | [6] -62.7% | [8] 1.13% | [9] 5.67%
inactive: [3] 12.8% | [4] 24.9%

CC/C=C\CCC/C=C1/C(=O)C=C[C@@H]1C/C=C\CCCC(=O)OC
inactive: [3] 82.7% | [4] 50.2% | [5] 19.7% | [9] 61.3%
active: [1] 4.07% | [2] -1.77% | [6] -32% | [7] -14.2% | [8] -70.8%

N#Cc1nc(-c2ccccc2)oc1S(=O)(=O)N1CCN(c2ccc(F)cc2)CC1
inactive: [1] 25.5% | [2] 46% | [3] 96.9% | [4] 87.6% | [5] 82.1% | [6] 86.1% | [7] 75.6% | [8] 15.2% | [9] 94.7%

CCOC(=O)c1[nH]c2c(c1C)-c1[nH]c(=O)c(S(=O)(=O)c3ccccc3)cc1SC2
inactive: [1] 72.8% [100 µM] | [2] 13.4% [100 µM] | [3] 17% [100 µM] | [4] 94.7% [100 µM] | [5] 31.9% [100 µM] | [6] 35.9% [100 µM] | [8] 50% [100 µM] | [9] 20.7% [100 µM]

Cc1cccc(-c2nc(Nc3ccc4ncsc4c3)c3ccccc3n2)n1
inactive: [1] 70.7% | [2] 43.1% | [4] 102% | [5] 77% | [10] 14.7% | [6] 42.4% | [7] 80.8% | [8] 93.2% | [9] 98.2%

C#CC#CC#CC#CC#CC#CC#CC#CCC1OC[C@H](COC(=O)O[C@@H](C(=O)O[C@H]2C[C@@]3(O)[C@@H](OC(=O)c4ccccc4)[C@@H]4[C@]5(OC(C)=O)CO[C@@H]5C[C@H](O)[C@@]4(C)C(=O)[C@H](OC(C)=O)C(=C2C)C3(C)C)[C@@H](NC(=O)c2ccccc2)c2ccccc2)O1 (stereo partly specified)
active: [2] 7.52%
inactive: [1] 88% | [4] 27.9% | [5] 26.2% | [10] 23.2% | [6] 31.6% | [7] 28.3% | [8] 29.6% | [9] 53.6%

NC(=O)c1cccc([C@@H]2O[C@H](CO)[C@@H](O)[C@H]2O)c1
inactive: [1] 12.8% | [2] 54% | [4] 54.2% | [5] 41.1% | [10] 47.8% | [6] 97.4% | [7] 88.6% | [8] 91.5% | [9] 62.1%

CC1(C)C(N)=Nc2cc(OCCCN3Cc4ccccc4C3)c(OCC3CC3)cc21
inactive: [1] 40% | [2] 31.6% | [4] 85.2% | [5] 56.4% | [10] 49.6% | [6] 53.1% | [7] 78% | [8] 33.7% | [9] 56.2%

Cn1c(=O)c2[nH]c(SCC(=O)Nc3ccc(C(=O)/C=C/c4ccccc4Cl)cc3)nc2n(C)c1=O
inactive: [1] 92.5% | [2] 119% | [4] 97.1% | [5] 91.9% | [10] 93.4% | [6] 90% | [7] 95.6% | [8] 96.4% | [9] 99.9%

COc1ccc(C2CC(c3cc(OC)c(OC)c(OC)c3)=NO2)cc1OCCCCOc1cc2c(cc1OC)C(=O)N1CCC[C@H]1C=N2 (stereo partly specified)
inactive: [1] 39.8% | [4] 16.5% | [10] 45.8%
active: [2] -13.9% | [5] 4.05% | [6] -79.6% | [7] -67.8% | [9] -23.1%

O=C(CN1CCN(c2cc3c(cc2F)c(=O)c(C(=O)O)cn3C2CC2)CC1)N/N=C/c1ccco1
inactive: [1] 102% | [2] 104% | [4] 99.7% | [5] 96.7% | [10] 93.5% | [6] 94.5% | [7] 93.5% | [9] 97.9%
